From PubChem BioAssay (EPA / NIEHS)
Inconclusive results are not listed. Calls of active or inactive are those of the source. The calls were made as follows, unless noted: active = hit-call score of the fitted dose curve at least 0.9, where 1 is the maximum; inconclusive = response in the unintended direction; inactive = score below 0.9.

What was measured:
[1] = ATG_TAL_CIS: Attagene CIS-FACTORIAL HepG2 Assay for human TAL Basal Promoter (AID 2282966; active = hit-call score of the fitted dose curve at least 0.9, where 1 is the maximum; inactive = score below 0.9;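 also: background control endpoint measuring basal TAL promoter reporter mRNA not a specific factor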); details: HepG2 Attagene cis-factorial TAL promoter reporter; actives raise or lower the signal
How it was run: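 Background-control endpoint: basal TAL promoter reporter transcripts in transiently transfected HepG2, measured 24 h after dosing. Read-out by RT-PCR with fluorescent primer extension and capillary electrophoresis; gain or loss of signal fitted relative to DMSO.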

[2] = ATG_TGFb_CIS: Attagene CIS-FACTORIAL HepG2 Assay for human Transforming Growth Factor (TGF) (AID 2282967; active = hit-call score of the fitted dose curve at least 0.9, where 1 is the maximum; inactive = score below 0.9); details: HepG2 Attagene CIS TGFb reporter, mRNA transcription; actives raise or lower the signal
How it was run: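 Bidirectional fitting relative to DMSO gave the endpoint. Underlying data: reporter mRNA from HepG2 cells carrying transiently transfected cis-regulated reporter constructs, harvested 24 h after dosing and analyzed by RT-PCR and capillary electrophoresis.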

[3] = ATG_VDRE_CIS: Attagene CIS-FACTORIAL HepG2 Assay for human Vitamin D Receptor Element (VDRE) (AID 2282968; active = hit-call score of the fitted dose curve at least 0.9, where 1 is the maximum; inactive = score below 0.9); details: HepG2 VDRE cis-reporter transcription, actives raise or lower the signal
How it was run: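 Measures endogenous factor activity through cis-element-driven reporter transcripts in transiently transfected HepG2. Cells are treated 24 h; reporter mRNA is quantified by RT-PCR and capillary electrophoresis; fitting is bidirectional.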

[4] = molecular target: Nuclear receptor subfamily 1 group I member 3 (Homo sapiens) (UniProt Q14994); test: ATG_CAR_TRANS: Attagene TRANS-FACTORIAL HepG2 Assay for human Constitutive Androstane Receptor (CAR) (AID 2282969); details: HepG2 Attagene TRANS-FACTORIAL CAR reporter;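 also: activators raise reporter mRNA above DMSO so AC50 marks induction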
Sequence of Nuclear receptor subfamily 1 group I member 3 (Homo sapiens) (Q14994 whole entry, looked up, the tested form may be a part): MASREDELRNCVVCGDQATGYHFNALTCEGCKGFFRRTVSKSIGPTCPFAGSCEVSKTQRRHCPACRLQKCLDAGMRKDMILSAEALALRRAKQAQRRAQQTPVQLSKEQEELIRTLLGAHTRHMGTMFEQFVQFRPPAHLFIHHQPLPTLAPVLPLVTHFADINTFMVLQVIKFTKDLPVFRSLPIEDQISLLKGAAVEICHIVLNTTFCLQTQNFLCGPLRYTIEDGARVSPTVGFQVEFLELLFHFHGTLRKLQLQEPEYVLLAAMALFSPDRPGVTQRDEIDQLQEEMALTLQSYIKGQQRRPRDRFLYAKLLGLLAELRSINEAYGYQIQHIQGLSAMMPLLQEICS
How it was run: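 Signal is reporter mRNA induction relative to DMSO, measured 24 h after dosing by RT-PCR with fluorescent primer extension and capillary electrophoresis. Human HepG2 liver cells carried transiently transfected chimeric NR-Gal4/GAL4-UAS reporter constructs.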

[5] = molecular target: X-box-binding protein 1 (Homo sapiens) (UniProt P17861); test: ATG_Xbp1_CIS: Attagene CIS-FACTORIAL HepG2 Assay for human X-box Binding Protein 1 (XBP1) (AID 2282972; active = hit-call score of the fitted dose curve at least 0.9, where 1 is the maximum; inactive = score below 0.9); details: HepG2 XBP1 cis-element reporter, Attagene multiplex; actives raise or lower the signal
Sequence of X-box-binding protein 1 (Homo sapiens) (P17861 whole entry, looked up): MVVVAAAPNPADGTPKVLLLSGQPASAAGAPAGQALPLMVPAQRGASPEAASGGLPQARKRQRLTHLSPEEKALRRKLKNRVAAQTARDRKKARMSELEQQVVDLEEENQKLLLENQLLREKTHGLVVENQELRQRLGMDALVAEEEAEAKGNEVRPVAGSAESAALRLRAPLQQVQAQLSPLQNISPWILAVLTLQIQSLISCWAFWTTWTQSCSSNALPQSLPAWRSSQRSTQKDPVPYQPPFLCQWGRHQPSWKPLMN
How it was run: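 Reporter transcripts were quantified by RT-PCR with fluorescent primer extension and capillary electrophoresis after 24 h chemical exposure. Cells: transiently transfected HepG2 carrying cis-regulated reporter constructs; data fitted bidirectionally relative to DMSO.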

[6] = ATG_M_19_TRANS: Attagene TRANS-FACTORIAL HepG2 Assay for M19 Transcription Factor (Internal Marker) (AID 2282974); details: HepG2 Attagene TRANS-FACTORIAL M19 internal marker reporter
How it was run: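 Reporter mRNA induction was measured in transfected HepG2 cells 24 h after dosing. Endpoint fitted upward relative to DMSO and serves as a background control within the multiplexed TRANS panel.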

[7] = ATG_GAL4_TRANS: Attagene TRANS-FACTORIAL HepG2 Assay for GAL4 (Internal Marker) (AID 2282976); details: HepG2 Attagene TRANS GAL4 internal marker reporter
How it was run: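 In transfected human HepG2 liver cells dosed 24 h, GAL4 reporter mRNA serves as a baseline marker. Detection by RT-PCR with fluorescent capillary electrophoresis, activity fitted upward relative to DMSO.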

[8] = molecular target: Glucocorticoid receptor (Homo sapiens) (UniProt P04150); test: ATG_GR_TRANS: Attagene TRANS-FACTORIAL HepG2 Assay for human Glucocorticoid Receptor (GR) (AID 2282978); details: HepG2 Attagene TRANS GR reporter, mRNA transcription;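 also: activators score as hits since higher reporter transcript over DMSO is fitted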
How it was run: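 Reporter transcript levels, detected by fluorescence after RT-PCR and capillary electrophoresis, served as the endpoint. HepG2 cells bearing transfected GAL4-UAS reporters responsive to NR-GAL4 chimeras were incubated with compound 24 h; DMSO defined baseline.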

[9] = molecular target: Bile acid receptor (Homo sapiens) (UniProt Q96RI1); test: ATG_FXR_TRANS: Attagene TRANS-FACTORIAL HepG2 Assay for Farnesoid X Receptor (FXR) (AID 2282979); details: HepG2 Attagene TRANS FXR-GAL4 reporter transcription;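 also: hits raise reporter mRNA above DMSO so AC50 marks FXR activation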
Sequence of Bile acid receptor (Homo sapiens) (Q96RI1 whole entry, looked up, the tested form may be a part): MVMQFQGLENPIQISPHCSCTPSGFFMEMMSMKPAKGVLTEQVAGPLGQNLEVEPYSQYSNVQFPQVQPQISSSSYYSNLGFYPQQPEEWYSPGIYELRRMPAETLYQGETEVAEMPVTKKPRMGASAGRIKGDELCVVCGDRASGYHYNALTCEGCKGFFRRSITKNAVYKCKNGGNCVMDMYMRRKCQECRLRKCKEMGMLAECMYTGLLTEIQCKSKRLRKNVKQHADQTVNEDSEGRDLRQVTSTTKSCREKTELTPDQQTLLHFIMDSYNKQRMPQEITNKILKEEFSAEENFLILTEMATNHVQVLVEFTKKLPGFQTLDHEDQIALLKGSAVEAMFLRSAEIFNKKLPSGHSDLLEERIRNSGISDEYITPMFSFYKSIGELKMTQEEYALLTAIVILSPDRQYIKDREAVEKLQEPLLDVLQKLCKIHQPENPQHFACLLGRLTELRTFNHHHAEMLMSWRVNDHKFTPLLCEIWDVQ
How it was run: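 Reporter transcripts from transfected HepG2 cells were measured 24 h after dosing, using RT-PCR with capillary electrophoresis of 6-FAM-labelled fragments. The read-out reflects activity of exogenous FXR-Gal4 chimera on GAL4-UAS units, with induction relative to DMSO.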

[10] = molecular target: Hepatocyte nuclear factor 4-alpha (Homo sapiens) (UniProt P41235); test: ATG_HNF4a_TRANS: Attagene TRANS-FACTORIAL HepG2 Assay for human Hepatocyte Nuclear Factor 4 alpha (HNF4a) (AID 2282982); details: HepG2 HNF4a transactivation reporter, mRNA readout
Sequence of Hepatocyte nuclear factor 4-alpha (Homo sapiens) (P41235 whole entry, looked up): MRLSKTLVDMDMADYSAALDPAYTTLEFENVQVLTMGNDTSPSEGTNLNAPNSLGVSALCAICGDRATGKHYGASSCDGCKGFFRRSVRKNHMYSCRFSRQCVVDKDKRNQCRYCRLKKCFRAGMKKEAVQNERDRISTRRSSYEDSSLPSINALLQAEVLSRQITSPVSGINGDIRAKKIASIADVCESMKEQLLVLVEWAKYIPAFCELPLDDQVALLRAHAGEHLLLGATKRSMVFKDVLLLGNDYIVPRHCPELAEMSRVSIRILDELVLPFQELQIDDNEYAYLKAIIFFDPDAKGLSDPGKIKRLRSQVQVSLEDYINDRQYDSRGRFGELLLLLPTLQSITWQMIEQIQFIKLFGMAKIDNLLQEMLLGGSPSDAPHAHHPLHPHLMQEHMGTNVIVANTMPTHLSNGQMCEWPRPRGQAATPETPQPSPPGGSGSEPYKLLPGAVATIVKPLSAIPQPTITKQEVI
How it was run: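 Multiplexed reporter assay: transfected HepG2, 24 h exposure, total RNA → oligo(dT) RT → PCR → 6-FAM extension → HpaI digest → CE fluorescence. DMSO = negative control.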

[11] = ATG_M_06_TRANS: Attagene TRANS-FACTORIAL HepG2 Assay for M06 Transcription Factor (Internal Marker) (AID 2282983); details: HepG2 Attagene TRANS M06 internal marker reporter
How it was run: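 Background-control reporter readout: after 24 h chemical exposure of transiently transfected HepG2 (GAL4-UAS reporter units), mRNA quantified by RT-PCR with fluorescent labeling and capillary electrophoresis. Gain-of-signal fitting against DMSO baseline.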

[12] = ATG_M_32_TRANS: Attagene TRANS-FACTORIAL HepG2 Assay for M32 Transcription Factor (Internal Marker) (AID 2282984); details: HepG2 Attagene TRANS M32 internal marker reporter
How it was run: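 Cell-based TRANS-format assay in HepG2: exogenous chimeric GAL4 reporter units transiently expressed, compounds applied 24 h. Reporter mRNA detected by RT-PCR plus capillary electrophoresis; this readout is an internal background marker.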

[13] = molecular target: Nuclear receptor subfamily 4 group A member 2 (Homo sapiens) (UniProt P43354); test: ATG_NURR1_TRANS: Attagene TRANS-FACTORIAL HepG2 Assay for human Nuclear Receptor Related Protein 1 (NURR1) (AID 2282985); details: HepG2 Attagene TRANS reporter, mRNA readout
Sequence of Nuclear receptor subfamily 4 group A member 2 (Homo sapiens) (P43354 whole entry, looked up, the tested form may be a part): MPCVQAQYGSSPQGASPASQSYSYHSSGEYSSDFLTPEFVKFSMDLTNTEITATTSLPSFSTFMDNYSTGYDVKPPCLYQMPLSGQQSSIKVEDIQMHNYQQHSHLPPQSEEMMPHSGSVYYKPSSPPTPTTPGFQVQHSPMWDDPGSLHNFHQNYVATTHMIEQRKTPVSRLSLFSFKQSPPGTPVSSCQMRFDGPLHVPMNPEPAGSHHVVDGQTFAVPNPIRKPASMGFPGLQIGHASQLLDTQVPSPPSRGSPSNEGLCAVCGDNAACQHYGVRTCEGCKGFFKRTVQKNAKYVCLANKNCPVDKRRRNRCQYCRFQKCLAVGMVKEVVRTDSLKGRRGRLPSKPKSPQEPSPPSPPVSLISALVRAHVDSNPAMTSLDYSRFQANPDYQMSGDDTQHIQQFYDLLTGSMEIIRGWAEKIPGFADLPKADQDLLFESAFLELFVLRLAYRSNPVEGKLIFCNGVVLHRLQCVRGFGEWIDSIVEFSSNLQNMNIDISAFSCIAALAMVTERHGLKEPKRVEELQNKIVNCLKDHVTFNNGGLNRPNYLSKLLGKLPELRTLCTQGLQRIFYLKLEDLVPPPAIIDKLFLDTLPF
How it was run: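 Measures transcriptional activation by an exogenous NR-Gal4 chimera in transfected HepG2 liver cells. After 24 h, reporter RNA is reverse-transcribed, amplified and resolved by capillary electrophoresis; DMSO defines baseline.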

[14] = molecular target: Transcriptional activator Myb (Homo sapiens) (UniProt P10242); test: ATG_Myb_CIS: Attagene CIS-FACTORIAL HepG2 Assay for human Myeloblastosis (Myb) Proto-Oncogene Transcription Factor (AID 2282986; active = hit-call score of the fitted dose curve at least 0.9, where 1 is the maximum; inactive = score below 0.9); details: HepG2 Attagene CIS-FACTORIAL Myb reporter transcription; actives raise or lower the signal
Sequence of Transcriptional activator Myb (Homo sapiens) (P10242 whole entry, looked up): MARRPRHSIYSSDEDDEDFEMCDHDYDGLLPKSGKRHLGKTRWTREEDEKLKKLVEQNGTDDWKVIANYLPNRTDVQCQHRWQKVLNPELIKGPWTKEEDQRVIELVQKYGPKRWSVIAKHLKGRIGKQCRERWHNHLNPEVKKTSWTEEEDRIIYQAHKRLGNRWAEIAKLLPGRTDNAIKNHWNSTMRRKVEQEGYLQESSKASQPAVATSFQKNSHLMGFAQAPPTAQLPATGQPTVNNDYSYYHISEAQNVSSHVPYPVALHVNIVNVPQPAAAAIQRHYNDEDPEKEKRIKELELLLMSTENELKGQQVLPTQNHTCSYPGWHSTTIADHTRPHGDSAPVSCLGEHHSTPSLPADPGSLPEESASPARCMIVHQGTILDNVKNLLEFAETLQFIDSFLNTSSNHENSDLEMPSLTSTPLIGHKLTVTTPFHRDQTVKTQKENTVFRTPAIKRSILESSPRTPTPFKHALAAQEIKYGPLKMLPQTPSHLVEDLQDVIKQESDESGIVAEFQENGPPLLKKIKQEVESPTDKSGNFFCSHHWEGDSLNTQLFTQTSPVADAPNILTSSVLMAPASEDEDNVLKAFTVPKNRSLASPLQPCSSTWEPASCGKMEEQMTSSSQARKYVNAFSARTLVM
How it was run: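 Transiently transfected HepG2 cells, treated 24 h. Reporter mRNA quantified by RT-PCR/capillary electrophoresis; bidirectional fit relative to DMSO.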

[15] = molecular target: Nuclear respiratory factor 1 (Homo sapiens) (UniProt Q16656); test: ATG_NRF1_CIS: Attagene CIS-FACTORIAL HepG2 Assay for human Nuclear Respiratory Factor 1 (NRF1) Orphan Gene (AID 2282987; active = hit-call score of the fitted dose curve at least 0.9, where 1 is the maximum; inactive = score below 0.9); details: HepG2 NRF1 cis-element reporter, Attagene multiplex; actives raise or lower the signal
Sequence of Nuclear respiratory factor 1 (Homo sapiens) (Q16656 whole entry, looked up, the tested form may be a part): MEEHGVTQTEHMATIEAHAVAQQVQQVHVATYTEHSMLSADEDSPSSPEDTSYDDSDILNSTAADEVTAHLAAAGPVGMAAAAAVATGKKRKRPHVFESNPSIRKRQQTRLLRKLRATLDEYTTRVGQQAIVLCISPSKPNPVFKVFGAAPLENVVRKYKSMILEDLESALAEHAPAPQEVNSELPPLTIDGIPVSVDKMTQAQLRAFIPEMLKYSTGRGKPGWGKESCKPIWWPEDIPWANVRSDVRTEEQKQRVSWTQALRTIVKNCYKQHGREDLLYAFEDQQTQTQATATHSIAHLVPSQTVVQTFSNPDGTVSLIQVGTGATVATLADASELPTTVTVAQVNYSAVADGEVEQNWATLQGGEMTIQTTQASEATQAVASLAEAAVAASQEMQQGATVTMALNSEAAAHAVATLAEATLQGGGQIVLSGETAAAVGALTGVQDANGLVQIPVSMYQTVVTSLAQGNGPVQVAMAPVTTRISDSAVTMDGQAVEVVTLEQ
How it was run: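 Cells (HepG2, transient MRTU transfection) are exposed to compound for 24 h, then RNA isolated and reporter mRNA amplified and fluorescently labelled. Fragments are separated by capillary electrophoresis; signal change is fitted bidirectionally relative to DMSO.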

[16] = molecular target: Steroid hormone receptor ERR1 (Homo sapiens) (UniProt P11474); test: ATG_ERRa_TRANS: Attagene TRANS-FACTORIAL HepG2 Assay for human Estrogen-Related Receptor alpha (ERRa) (AID 2282971); details: HepG2 Attagene TRANS reporter, ERRa transactivation
How it was run: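 Reporter transcripts from ERRa-Gal4 chimera activity measured in transiently transfected human HepG2 cells 24 hours after dosing, using RT-PCR with 6-FAM primer extension, HpaI digestion and capillary electrophoresis; DMSO is baseline.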

[17] = molecular target: Oxysterols receptor LXR-alpha (Homo sapiens) (UniProt Q13133); test: ATG_LXRa_TRANS: Attagene TRANS-FACTORIAL HepG2 Assay for human Liver X Receptor alpha (LXRa) (AID 2282980); details: HepG2 Attagene TRANS reporter, LXRa transactivation
Sequence of Oxysterols receptor LXR-alpha (Homo sapiens) (Q13133 whole entry, looked up, the tested form may be a part): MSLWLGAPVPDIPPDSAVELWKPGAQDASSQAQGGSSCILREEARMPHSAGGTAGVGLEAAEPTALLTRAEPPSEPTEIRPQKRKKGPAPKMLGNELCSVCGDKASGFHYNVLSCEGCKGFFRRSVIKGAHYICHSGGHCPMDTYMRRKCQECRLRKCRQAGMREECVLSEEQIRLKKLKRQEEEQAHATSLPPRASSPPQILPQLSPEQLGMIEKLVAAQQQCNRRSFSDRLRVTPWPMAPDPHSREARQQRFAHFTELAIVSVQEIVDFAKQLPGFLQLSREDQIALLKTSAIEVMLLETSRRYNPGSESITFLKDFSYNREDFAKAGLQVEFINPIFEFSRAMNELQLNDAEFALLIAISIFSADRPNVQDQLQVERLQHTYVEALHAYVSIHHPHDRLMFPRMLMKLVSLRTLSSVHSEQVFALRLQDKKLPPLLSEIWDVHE
How it was run: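 Chemical-induced reporter mRNA measured by RT-PCR with fluorescent labelling and capillary electrophoresis after 24 h dosing of transiently transfected HepG2 cells expressing exogenous NR-Gal4 chimeras; increases scored against DMSO baseline.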

[18] = molecular target: Oxysterols receptor LXR-beta (Homo sapiens) (UniProt P55055); test: ATG_LXRb_TRANS: Attagene TRANS-FACTORIAL HepG2 Assay for human Liver X Receptor beta (LXRb) (AID 2282981); details: HepG2 Attagene TRANS GAL4-LXRb reporter, mRNA
Sequence of Oxysterols receptor LXR-beta (Homo sapiens) (P55055 whole entry, looked up, the tested form may be a part): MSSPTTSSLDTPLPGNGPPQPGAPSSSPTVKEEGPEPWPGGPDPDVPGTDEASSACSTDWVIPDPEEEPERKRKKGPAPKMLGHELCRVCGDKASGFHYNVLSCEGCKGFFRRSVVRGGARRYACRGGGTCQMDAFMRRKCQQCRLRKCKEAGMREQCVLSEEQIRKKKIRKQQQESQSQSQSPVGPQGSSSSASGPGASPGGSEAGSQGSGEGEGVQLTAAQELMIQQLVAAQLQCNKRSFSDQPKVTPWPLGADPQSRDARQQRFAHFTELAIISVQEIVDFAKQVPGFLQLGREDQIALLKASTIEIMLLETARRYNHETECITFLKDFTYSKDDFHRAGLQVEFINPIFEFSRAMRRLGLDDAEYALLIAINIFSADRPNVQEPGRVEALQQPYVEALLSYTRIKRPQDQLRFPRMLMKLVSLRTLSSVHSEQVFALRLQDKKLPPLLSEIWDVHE
How it was run: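 After 24 h of chemical treatment, transfected HepG2 cells yield total RNA; reporter cDNA is PCR-amplified, FAM-labelled, HpaI-cut and run on capillary electrophoresis. Signal reflects chimeric LXRb-Gal4 activity on GAL4-UAS reporters.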

[19] = molecular target: Estrogen-related receptor gamma (Homo sapiens) (UniProt P62508); test: ATG_ERRg_TRANS: Attagene TRANS-FACTORIAL HepG2 Assay for human Estrogen-Related Receptor gamma (ERRg) (AID 2282977); details: HepG2 Attagene TRANS reporter, ERRg transactivation;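 also: hits increase reporter signal over DMSO so potencies reflect activators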
Sequence of Estrogen-related receptor gamma (Homo sapiens) (P62508 whole entry, looked up, the tested form may be a part): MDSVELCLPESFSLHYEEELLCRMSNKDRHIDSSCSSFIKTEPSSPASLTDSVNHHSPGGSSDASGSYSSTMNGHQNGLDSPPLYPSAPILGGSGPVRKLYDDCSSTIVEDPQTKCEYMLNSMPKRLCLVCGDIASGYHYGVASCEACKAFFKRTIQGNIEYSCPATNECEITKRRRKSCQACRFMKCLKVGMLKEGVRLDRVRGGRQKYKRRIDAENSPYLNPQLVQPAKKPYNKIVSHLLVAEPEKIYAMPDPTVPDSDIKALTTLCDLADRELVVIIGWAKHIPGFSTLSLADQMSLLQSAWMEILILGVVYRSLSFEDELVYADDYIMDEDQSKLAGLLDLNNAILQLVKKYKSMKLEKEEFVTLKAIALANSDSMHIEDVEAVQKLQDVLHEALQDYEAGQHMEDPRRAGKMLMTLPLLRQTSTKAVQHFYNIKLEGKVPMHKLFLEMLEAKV
How it was run: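 Readout: fluorescent reporter-mRNA fragments resolved by capillary electrophoresis after RT-PCR and HpaI cut. Cells: transiently transfected HepG2 carrying GAL4-UAS reporters driven by exogenous NR-Gal4 chimeras, dosed 24 h. Activity fitted upward relative to DMSO baseline.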

Measured: AC50

CCCOCCO
not listed: [16] | [17] | [18] | [19]
inactive: all other assays above

C#CC(C)N(C)C(=O)Nc1ccc(Cl)cc1 (stereo not given)
not listed: [6] | [7] | [8] | [9] | [12] | [19]
inactive: all other assays above

O=[N+]([O-])c1ccc(O)cc1C(F)(F)F
active: [1] 26.8 µM | [5] 31 µM | [15] 25.2 µM
not listed: [7] | [19]
inactive: all other assays above

COC(=O)c1ccc(OC)cc1
active: [8] 15.1 µM
not listed: [7] | [13] | [15]
inactive: all other assays above

CC(O)C1CCCCC1 (stereo not given)
not listed: [6] | [9] | [10] | [13] | [19]
inactive: all other assays above

CCC(C)c1cc([N+](=O)[O-])cc([N+](=O)[O-])c1OC(=O)OC(C)C (stereo not given)
active: [2] 100 µM | [3] 0.705 µM | [5] 24.3 µM | [13] 27.1 µM | [14] 156 µM | [15] 143 µM
not listed: [7] | [8] | [9] | [11] | [18]
inactive: all other assays above

BrCc1cccc(Oc2ccccc2)c1
not listed: [9] | [10] | [13] | [16] | [17]
inactive: all other assays above

FC(F)(F)COCC(F)(F)F
not listed: [10] | [13] | [17] | [19]
inactive: all other assays above

CC(=O)C1(C)CC2=C(CCCC2(C)C)CC1C (stereo not given)
active: [1] 148 µM
not listed: [9] | [10] | [11] | [12] | [13] | [16] | [19]
inactive: all other assays above
